Values without a mark were called inactive. For some assays here: Measured potencies and affinities stand elsewhere. The source made the active and inactive calls. Unless noted, no rule for the calls is given here.
What was measured:
[1] = antimalarial activity against Dd2 strain (AID 2302;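 active = growth inhibition above 50% at the single 2 µM test dose, taken to imply half-maximal potency below 2 µM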;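 also: 0% = DMSO untreated growth and 100% = chloroquine plus artemisinin killed control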); conditions: P. falciparum Dd2 in RBCs, LDH growth readout, 72 h; at 2 µM; active compounds read high
[2] = human hepatoma cell viability loss – ATP luminescence, cytotoxicity control for P. falciparum antimalarial project, primary screen (AID 2303;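 active = inhibition above 50%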;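 also: 0% = DMSO wells and 100% = digitonin-killed cells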); conditions: HepG2 viability, 24-48 h, at 10 µM, active compounds read high
[3] = target: L-lactate dehydrogenase (Plasmodium falciparum (isolate CDC / Honduras)) (UniProt Q27743); assay: PfLDH activity inhibition – cell lysate, 3D7 strain, counter-screen for P. falciparum growth inhibition project (AID 2304);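 also: 0% = vehicle and 100% = reference inhibitor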; conditions: P. falciparum 3D7 crude extract, LDH APAD/NBT absorbance; at 2 µM; active compounds read high
[4] = inhibition of 3D7 malaria parasite growth – strain 3D7 (AID 2306);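 also: 0% = DMSO wells and 100% = chloroquine plus artemisinin control wells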; conditions: P. falciparum 3D7 erythrocytic growth, LDH absorbance, 72 h; at 2 µM; active compounds read high
[5] = target: Calcium-dependent protein kinase 1 (Plasmodium falciparum (isolate 3D7)) (UniProt P62344); assay: PfCDPK1 kinase inhibitors, biochemical, TCAMS library (AID 1159585; cut-off not given, nearly all actives have IC50 up to about 0.98 µM;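 also: inhibitors leave more ATP so luminescence rises with inhibition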); conditions: recombinant PfCDPK1, Kinase-Glo ATP depletion luminescence
[6] = target: Plasmodium falciparum protein kinase 6 (PK6, PF3D7_1337100) (UniProt Q8IDW1); assay: PfPK6 kinase inhibitors, biochemical, TCAMS library (AID 1159586); conditions: recombinant PfPK6, Kinase-Glo ATP depletion luminescence
[7] = target: Protein kinase 7 (PK7), Plasmodium falciparum 3D7 (PF3D7_0213400) (UniProt Q7YTF7); assay: inhibition of Plasmodium PK7 catalytic activity – biochemical, TCAMS antimalarial set, Kinase-Glo luminescence (AID 1159587); conditions: recombinant PfPK7, Kinase-Glo ATP depletion luminescence
[8] = target: Calcium-dependent protein kinase 4 (Plasmodium falciparum (isolate 3D7)) (UniProt Q8IBS5); assay: PfCDPK4 kinase inhibitors, biochemical, TCAMS library (AID 1159588; cut-off not given, nearly all actives have IC50 up to about 0.91 µM); conditions: recombinant PfCDPK4, Kinase-Glo ATP depletion luminescence
Sequence of Calcium-dependent protein kinase 4 (Plasmodium falciparum (isolate 3D7)) (Q8IBS5 whole entry, looked up): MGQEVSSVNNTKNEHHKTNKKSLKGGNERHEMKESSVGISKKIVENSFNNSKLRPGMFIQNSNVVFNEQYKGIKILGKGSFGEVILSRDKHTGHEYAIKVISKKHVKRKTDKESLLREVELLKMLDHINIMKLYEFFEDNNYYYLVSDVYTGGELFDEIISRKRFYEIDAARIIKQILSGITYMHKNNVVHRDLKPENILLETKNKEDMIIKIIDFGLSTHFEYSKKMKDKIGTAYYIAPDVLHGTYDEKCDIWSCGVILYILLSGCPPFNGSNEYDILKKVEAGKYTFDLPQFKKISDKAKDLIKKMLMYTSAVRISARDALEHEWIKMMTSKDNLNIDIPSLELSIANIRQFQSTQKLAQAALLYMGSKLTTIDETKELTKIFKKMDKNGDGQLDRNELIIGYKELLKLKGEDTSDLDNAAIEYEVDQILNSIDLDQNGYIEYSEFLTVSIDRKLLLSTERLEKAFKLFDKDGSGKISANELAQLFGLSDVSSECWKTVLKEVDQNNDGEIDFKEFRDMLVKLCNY

Sequence of L-lactate dehydrogenase (Plasmodium falciparum (isolate CDC / Honduras)) (Q27743 whole entry, looked up): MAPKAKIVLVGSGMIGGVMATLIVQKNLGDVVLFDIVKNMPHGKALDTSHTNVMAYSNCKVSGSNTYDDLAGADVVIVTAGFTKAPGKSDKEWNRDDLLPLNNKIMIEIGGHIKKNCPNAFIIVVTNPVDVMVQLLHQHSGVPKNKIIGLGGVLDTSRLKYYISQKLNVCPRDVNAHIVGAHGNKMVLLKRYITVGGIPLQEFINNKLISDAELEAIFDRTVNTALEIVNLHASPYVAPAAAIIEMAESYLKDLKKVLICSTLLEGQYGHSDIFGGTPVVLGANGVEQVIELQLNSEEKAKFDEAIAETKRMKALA
Sequence of Calcium-dependent protein kinase 1 (Plasmodium falciparum (isolate 3D7)) (P62344 whole entry, looked up): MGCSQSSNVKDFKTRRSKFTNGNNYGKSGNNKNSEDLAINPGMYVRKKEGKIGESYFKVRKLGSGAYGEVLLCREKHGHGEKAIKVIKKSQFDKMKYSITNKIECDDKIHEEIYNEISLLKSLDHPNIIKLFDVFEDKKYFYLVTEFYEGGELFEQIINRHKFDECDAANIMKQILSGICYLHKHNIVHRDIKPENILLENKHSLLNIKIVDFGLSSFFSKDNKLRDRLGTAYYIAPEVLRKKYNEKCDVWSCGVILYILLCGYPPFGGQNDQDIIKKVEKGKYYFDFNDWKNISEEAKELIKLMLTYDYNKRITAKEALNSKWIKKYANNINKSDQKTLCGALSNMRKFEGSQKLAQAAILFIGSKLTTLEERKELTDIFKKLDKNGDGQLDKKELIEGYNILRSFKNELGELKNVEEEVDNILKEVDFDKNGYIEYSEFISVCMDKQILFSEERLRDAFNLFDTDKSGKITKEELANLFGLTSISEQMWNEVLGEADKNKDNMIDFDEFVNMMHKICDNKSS
Sequence of Plasmodium falciparum protein kinase 6 (PK6, PF3D7_1337100) (Q8IDW1 1-305): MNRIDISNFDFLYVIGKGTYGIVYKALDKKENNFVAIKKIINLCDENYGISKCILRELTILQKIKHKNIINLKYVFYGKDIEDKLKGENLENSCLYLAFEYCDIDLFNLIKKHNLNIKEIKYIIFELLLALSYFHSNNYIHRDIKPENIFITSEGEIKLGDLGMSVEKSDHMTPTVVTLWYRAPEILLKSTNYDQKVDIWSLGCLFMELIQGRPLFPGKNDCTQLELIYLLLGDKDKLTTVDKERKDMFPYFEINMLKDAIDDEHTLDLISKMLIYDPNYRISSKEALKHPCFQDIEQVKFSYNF
Sequence of Protein kinase 7 (PK7), Plasmodium falciparum 3D7 (PF3D7_0213400) (Q7YTF7 1-343): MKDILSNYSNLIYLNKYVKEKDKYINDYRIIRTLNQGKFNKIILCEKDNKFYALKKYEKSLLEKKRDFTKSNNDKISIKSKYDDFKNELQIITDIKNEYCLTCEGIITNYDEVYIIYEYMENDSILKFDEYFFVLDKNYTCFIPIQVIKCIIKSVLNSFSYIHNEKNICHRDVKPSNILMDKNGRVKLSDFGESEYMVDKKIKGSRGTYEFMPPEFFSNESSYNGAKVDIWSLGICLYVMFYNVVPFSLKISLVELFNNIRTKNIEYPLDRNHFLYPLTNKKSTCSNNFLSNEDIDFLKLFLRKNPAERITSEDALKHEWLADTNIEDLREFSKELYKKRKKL

SMILES	growth inhibition [1]	inhibition [2]	inhibition [3] [%]	growth inhibition [4]	outcome [5]	outcome [6]	outcome [7]	outcome [8]
Oc1ccccc1CN1CCCC(COC(c2ccc(F)cc2)c2ccc(F)cc2)C1 (stereo unspecified)	98% (active)	19%	1	97% (active)	inactive	inactive	inactive	inactive
O=C(Nc1ccc(-c2csc(-c3nc4ccccc4[nH]3)c2)cc1)Nc1ccc(Cl)c(Cl)c1	18%	75% (active)	-6	93% (active)	inactive	inactive	inactive	inactive
CCc1c[nH]c2c(N(c3ccccc3)S(C)(=O)=O)cc(C(=O)N[C@@H](Cc3ccccc3)[C@H](O)CNC(C)(C)CCCC(C)C)cc12	96% (active)	99% (active)	-1	98% (active)	inactive	inactive	inactive	inactive
CC(C)CNCc1cccc(-c2cccc(CN(CCN(C)C)C(=O)Nc3ccccc3)c2)c1	62% (active)	34%	4	99% (active)	inactive	inactive	inactive	inactive
Cc1cc(NCCC(=O)Nc2ccccc2)nc(NCCOc2ccccc2)n1	9%	5%	0	100% (active)	inactive	inactive	inactive	inactive
Cc1cc(Cl)c(S(=O)(=O)N(C)c2ccccc2)cc1OCC(=O)NC1CCCCC1	94% (active)	3%	-3	99% (active)	inactive	inactive	inactive	inactive
CN(C)c1ccc(C=C2SC(=O)NC2=Nc2ccccc2)cc1	96% (active)	42%	6	97% (active)	inactive	inactive	inactive	inactive
CC(=O)c1c[nH]c2ccc(/C=C/C(=O)NC3CCC(CCN4CCc5ccc(C#N)cc5CC4)CC3)cc12 (stereo unspecified)	98% (active)	11%	9	101% (active)	inactive	inactive	inactive	inactive
O=C(Nc1nc2cc(S(=O)(=O)NCc3ccc(Cl)c(Cl)c3)ccc2n1CCCN1CCCC1)c1ccc(Cl)cc1	16%	57% (active)	-1	89% (active)	inactive	inactive	inactive	inactive
O=C(c1ccc(-c2ccccn2)s1)N1CCc2cc3nccc(N4CCN5CCC[C@H]5C4)c3cc21	49%	-15%	-4	96% (active)	inactive	inactive	inactive	inactive
Nc1ncc(-c2ccsc2)c2ccc(-c3cc(NCc4ccccc4)ncn3)cc12	86% (active)	0%	3	101% (active)	inactive	inactive	inactive	inactive
CCNC(=O)N1CCN(c2nc(-c3ccccc3)nc(COC)c2Cc2ccc(C)cc2)CC1	94% (active)	27%	0	95% (active)	inactive	inactive	inactive	inactive
O=c1cc(NCCCNC(CNCCc2ccccc2)c2cc(Br)cc(Br)c2)[nH]c2ccccc12 (stereo unspecified)	53% (active)	-2%	1	93% (active)	inactive	inactive	inactive	inactive
CC(C(=O)NC1CCN(c2ccnc(Nc3ccc(F)cc3)n2)C1)c1ccc(Cl)cc1 (stereo unspecified)	90% (active)	17%	-4	95% (active)	inactive	inactive	inactive	inactive
CCCNc1ccc2nccc(CCN3CCC(NCc4ccc5c(n4)NC(=O)CS5)CC3)c2n1	-1%	24%	-1	103% (active)	inactive	inactive	inactive	inactive
CCCCc1ccc(S(=O)(=O)Nc2ccc3c(c2)CCN(Cc2c[nH]c4cnccc24)CC3)cc1	12%	41%	-5	99% (active)	inactive	inactive	inactive	inactive
CCOC(=O)N1CCC(NC(=O)c2ccc(C(C)(C)C)cc2OC)CC1	-5%	-7%	0	88% (active)	inactive	inactive	inactive	inactive
NOCCCCOc1cc(Cl)c(Cl)cc1Cl	5%	6%	-2	92% (active)	inactive	inactive	inactive	inactive
c1ccc(-c2cc(NCc3cccc4ccccc34)c3[nH]ncc3n2)cc1	5%	7%	-8	93% (active)	inactive	inactive	inactive	inactive

SMILES	growth inhibition [1]	inhibition [2]	inhibition [3] [%]	growth inhibition [4]	outcome [5]	outcome [6]	outcome [7]	outcome [8]
Cc1[nH]c(C)c(-c2ccc(OCc3ccccc3)cc2)c(=O)c1Br	96% (active)	19%	-2	97% (active)	inactive	inactive	inactive	inactive
NC(=S)Cc1ccc2c(c1)OCO2	-3%	43%	-2	96% (active)	inactive	inactive	inactive	inactive
CCCN1CCN(c2ccccc2NS(=O)(=O)c2ccc(C(=O)Nc3ccc(Cl)cc3)cc2)CC1	9%	17%	-2	84% (active)	inactive	inactive	inactive	inactive
CCOC(=O)CCCc1cc(NC2CCN(C)CC2)nc(Nc2ccc(C)cc2)n1	12%	35%	-2	90% (active)	inactive	inactive	inactive	inactive
c1cc(CNCCc2ccncc2)cc(-c2cccc(-c3nc4ccccc4[nH]3)c2)c1	88% (active)	21%	1	100% (active)	inactive	inactive	inactive	inactive
CS(=O)(=O)CCNCc1ccc(-c2ccc3c(Nc4ccc(Cl)cc4F)ccnc3c2)o1	98% (active)	6%	-3	99% (active)	inactive	inactive	inactive	inactive
CC1CN(Cc2ccccc2)CCN1c1ccc(NC(=O)c2ccc(F)cc2)cc1 (stereo unspecified)	89% (active)	-6%	-5	87% (active)	inactive	inactive	inactive	inactive
N#Cc1ccccc1S(=O)(=O)N1CCCC(CNC(=O)[C@H](CC2CCCCC2)NC(=O)c2cc3ccccc3s2)C1 (stereo partly specified)	92% (active)	9%	-2	97% (active)	inactive	inactive	inactive	inactive
Cn1cnc(CCNC(=O)c2cccc(-c3cccc(-c4nc5ccc(C(F)(F)F)cc5[nH]4)c3)c2)c1	45%	37%	4	100% (active)	inactive	inactive	inactive	inactive
CCOc1ccc(C(C)NC(=O)c2ccc(OC)c(Br)c2)cc1OCC (stereo unspecified)	100% (active)	9%	2	100% (active)	inactive	inactive	inactive	inactive
Cc1nc(-c2ccccc2)nc(N2CCN(C(=O)c3ccco3)CC2)c1Cc1ccccc1F	86% (active)	7%	1	95% (active)	inactive	inactive	inactive	inactive
CCn1cc(-c2nc(-c3cc(OC)cc(OC)c3)no2)c(=O)c2ccccc21	77% (active)	-7%	0	89% (active)	inactive	inactive	inactive	inactive
COc1ccc(CNCc2ccc(-c3ccc(-c4nc5ccc(C(F)(F)F)cc5[nH]4)cc3)cc2)cc1	99% (active)	75% (active)	7	102% (active)	inactive	inactive	inactive	inactive
Cc1ccc(N2CCc3c(-c4cc5cccnc5nc4C)cc(C)nc32)c(Cl)c1	90% (active)	-14%	3	96% (active)	inactive	inactive	inactive	inactive
CC(C)(C)C/C=C\c1ccc(C(=O)NCC2CC2)cc1	88% (active)	0%	-2	94% (active)	inactive	inactive	inactive	inactive
c1cc(Nc2nc(-c3ccc(-c4csc(Nc5ccncc5)n4)cc3)cs2)ccn1	99% (active)	91% (active)	-4	100% (active)	inactive	inactive	inactive	inactive
NC(=O)c1ccc(C(=O)Nc2cccc(-c3cccc(-c4nc5ccc(C(F)(F)F)cc5[nH]4)c3)c2)cc1	36%	63% (active)	-5	100% (active)	inactive	inactive	inactive	inactive
CCN(CC)C(=NCCCCCCN=C(/N=C(\N)c1ccc(Cl)cc1)N(CC)CC)/N=C(\N)c1ccc(Cl)cc1	99% (active)	1%	1	97% (active)	inactive	inactive	inactive	inactive

— PubChem BioAssay
